Inconclusive results are not listed. The source made the active and inactive calls. The calls were made as follows, unless noted: active = hit-call score of the fitted dose curve at least 0.9, where 1 is the maximum; inactive = score below 0.9.
What was measured:
[1] = BSK_LPS_PGE2: BioMAP Diversity Plus: LPS Assay for Prostaglandin E2 (PGE2) Biomarker Activity (AID 2283082); conditions: primary human HUVEC with PBMC; actives raise or lower the signal;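 as to AC50: secreted prostaglandin E2 measured by ELISA in LPS-stimulated co-culture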
Procedure, shortened: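 LPS-activated HUVEC/PBMC co-culture; cmpd dosed, 24 h; PGE2 by ELISA; bidirectional fit vs DMSO; SRB (0.1%, TCA-fixed, 560 nm) in parallel plates for overt cytotox.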

[2] = read-out: Macrophage colony-stimulating factor (MCSF), CSF1 (gene 1435); assay: BSK_LPS_MCSF: BioMAP Diversity Plus: LPS Assay for Macrophage colony-stimulating factor (MCSF) Biomarker Activity (AID 2283083); conditions: primary human HUVEC with PBMC; actives raise or lower the signal
Procedure, shortened: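 Bidirectional fitting against DMSO was applied to M-CSF levels read by ELISA at 24 h post-dose. The system pairs human umbilical vein endothelium with peripheral blood mononuclear cells; parallel SRB staining tracked cytotoxicity.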

[3] = read-out: Tissue Factor, F3 (gene 2152); assay: BSK_LPS_TissueFactor: BioMAP Diversity Plus: LPS Assay for Tissue Factor Biomarker Activity (AID 2283084); conditions: primary human HUVEC with PBMC; actives raise or lower the signal
Procedure, shortened: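 Compound was added to an endothelial cell/PBMC co-culture, and after 24 h tissue factor (CD142) was read by ELISA. Gain or loss of signal was fitted against a DMSO baseline, and parallel SRB staining (560 nm) tracked overt cytotoxicity.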

[4] = read-out: Tumor necrosis factor (Homo sapiens) (UniProt P01375); assay: BSK_LPS_TNFa: BioMAP Diversity Plus: LPS Assay for Tumour Necrosis Factor alpha (TNFa) Biomarker Activity (AID 2283085); conditions: primary human HUVEC with PBMC; actives raise or lower the signal
Procedure, shortened: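 Read-out is ELISA of TNFa in primary human endothelial cell–PBMC co-cultures at 24 h after compound. Activity in either direction was fitted against DMSO.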

[5] = read-out: Vascular cell adhesion molecule 1 (VCAM1), VCAM1 (gene 7412); assay: BSK_LPS_VCAM1: BioMAP Diversity Plus: LPS Assay for Vascular cell adhesion molecule 1 (VCAM1) Biomarker Activity (AID 2283086); conditions: primary human HUVEC with PBMC; actives raise or lower the signal
Procedure, shortened: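 HUVEC + PBMC co-culture, LPS system; compound 24 h; VCAM-1 by ELISA; bidirectional fit vs DMSO control; parallel SRB (0.1%, TCA-fixed, 560 nm) for cytotoxicity.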

[6] = read-out: CD38, CD38 (gene 952); assay: BSK_SAg_CD38: BioMAP Diversity Plus: SAg Assay for CD38 Biomarker Activity (AID 2283087); conditions: primary human HUVEC with PBMC; actives raise or lower the signal
Procedure, shortened: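 Human HUVEC plus PBMC co-culture stimulated with superantigen; CD38 measured by ELISA 24 h after chemical dosing. Fluorescence read-out, bidirectional fit against DMSO; cytotoxicity tracked in parallel by SRB and Alamar Blue.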

[7] = read-out: CD40, CD40 (gene 958); assay: BSK_SAg_CD40: BioMAP Diversity Plus: SAg Assay for CD40 Biomarker Activity (AID 2283088); conditions: primary human HUVEC with PBMC; actives raise or lower the signal
Procedure, shortened: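 CD40 is measured by fluorescence ELISA in an endothelial/PBMC primary human co-culture at 24 h post-dose. Fitting is bidirectional, DMSO baseline. Parallel SRB staining (560 nm) flags cytotoxicity.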

[8] = read-out: Monocyte Chemoattractant Protein-1 (MCP1), CCL2 (gene 6347); assay: BSK_SAg_MCP1: BioMAP Diversity Plus: SAg Assay for Monocyte Chemoattractant Protein-1 (MCP1) Biomarker Activity (AID 2283090); conditions: primary human HUVEC with PBMC; actives raise or lower the signal
Procedure, shortened: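 MCP-1 levels in the endothelial–PBMC SAg co-culture were quantified by ELISA at 24 h post-dosing; both increases and decreases versus DMSO scored. Cytotoxicity monitored by SRB total protein in parallel cultures.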

[9] = read-out: E-selectin (Homo sapiens) (UniProt P16581); assay: BSK_SAg_Eselectin: BioMAP Diversity Plus: SAg Assay for Eselectin Biomarker Activity (AID 2283091); conditions: primary human HUVEC with PBMC; actives raise or lower the signal
Procedure, shortened: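 Cell-surface E-selectin is read by ELISA at 24 h in the SAg co-culture of HUVEC and PBMC. Curves are fitted in both directions relative to DMSO. Parallel SRB total-protein staining tracks overt toxicity.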

[10] = read-out: Monokine induced gamma interferon (MIG), CXCL9 (gene 4283); assay: BSK_SAg_MIG: BioMAP Diversity Plus: SAg Assay for Monokine induced gamma interferon (MIG) Biomarker Activity (AID 2283092); conditions: primary human HUVEC with PBMC; actives raise or lower the signal
Procedure, shortened: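 ELISA readout of MIG/CXCL9; primary human umbilical vein endothelial cells co-cultured with peripheral blood mononuclear cells; 24 h post-dose; gain/loss fit vs DMSO baseline.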

[11] = BSK_SAg_PBMCCytotoxicity: PBMC Cytotoxicity Assessment in the BioMAP Diversity Plus: SAg Assay (AID 2283093); conditions: primary human HUVEC with PBMC;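 also: PBMC viability measured as Alamar Blue reduction fluorescence at 546/580 nm; fitted both ways against DMSO so a hit may be loss or gain of signal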;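 as to AC50: PBMC superantigen activated with SEB plus TSST-1 one hour after compound addition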
Procedure, shortened: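 Human umbilical vein endothelial cells co-cultured with PBMC; PBMC (75,000/well) pre-treated with compound 1 h, then activated with SEB and TSST-1 (20 ng/mL final each) for 90 h. Alamar Blue added 6 h, fluorescence 546/580 nm; bidirectional fit versus DMSO.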

[12] = read-out: Interleukin-8 (IL8), CXCL8 (gene 3576); assay: BSK_SAg_IL8: BioMAP Diversity Plus: SAg Assay for Interleukin-8 (IL8) Biomarker Activity (AID 2283094); conditions: primary human HUVEC with PBMC; actives raise or lower the signal
Procedure, shortened: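 ELISA read-out of IL-8 in a primary human vascular co-culture (umbilical vein endothelium plus PBMC), taken 24 h after compound addition. Values derive from bidirectional fits against DMSO negative controls.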

[13] = BSK_SAg_Proliferation: Cell Proliferation Assessment in the BioMAP Diversity Plus: SAg Assay (AID 2283095); conditions: primary human HUVEC with PBMC;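 also: relative cell number as total protein by SRB absorbance in sub-confluent culture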
Procedure, shortened: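 Cells (endothelium plus PBMC, human primary) were dosed with chemical, cultured 96 h, fixed in 10% TCA and stained with 0.1% SRB. Absorbance at 560 nm gave relative protein, fitted bidirectionally relative to DMSO.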

[14] = BSK_SAg_SRB: Viability Assessment in the BioMAP Diversity Plus: SAg Assay (AID 2283096); conditions: primary human HUVEC with PBMC;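 also: cells read one day after compound addition; hits may be either gain or loss of signal compared with DMSO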
Procedure, shortened: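 Endothelial/PBMC primary human co-culture; compound 24 h; fix 10% TCA, stain 0.1% SRB, A560; protein content as cytotoxicity proxy; bidirectional curve fit, DMSO = baseline.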

[15] = target: human CYP2A6, CYP2A6 (gene 1548) (UniProt P11509); assay: NVS_ADME_hCYP2A6: NovaScreen (NVS) CYP450-related Enzyme Activity (ADME) Assay for human CYP2A6 (AID 2283099; active = hit-call score of the fitted dose curve at least 0.9, where 1 is the maximum)
Chain of human CYP2A6, CYP2A6 (gene 1548) (P11509 whole entry, looked up): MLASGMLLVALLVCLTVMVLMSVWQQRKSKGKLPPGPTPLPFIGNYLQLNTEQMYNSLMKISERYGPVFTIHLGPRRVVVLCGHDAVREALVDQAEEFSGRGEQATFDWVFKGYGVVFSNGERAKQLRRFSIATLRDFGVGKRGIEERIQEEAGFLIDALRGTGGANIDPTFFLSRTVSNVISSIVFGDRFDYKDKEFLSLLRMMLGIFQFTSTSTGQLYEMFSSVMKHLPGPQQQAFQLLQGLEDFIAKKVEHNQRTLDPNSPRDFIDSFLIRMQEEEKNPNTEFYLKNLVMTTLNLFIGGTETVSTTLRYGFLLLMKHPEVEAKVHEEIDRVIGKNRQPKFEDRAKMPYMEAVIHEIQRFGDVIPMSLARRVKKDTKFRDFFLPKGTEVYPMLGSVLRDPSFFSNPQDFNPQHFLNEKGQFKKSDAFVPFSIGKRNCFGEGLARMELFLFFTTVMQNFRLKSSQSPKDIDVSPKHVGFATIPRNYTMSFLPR
Procedure, shortened: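 Compounds screened at 10 uM (duplicate) and, if active, titrated to a 20 uM top concentration against insect-cell-expressed CYP2A6. Loss of fluorescent product signal after 0.5 h, relative to acetonitrile baseline, indicates inhibition.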

[16] = target: human CYP1A1, CYP1A1 (gene 1543) (UniProt P04798); assay: NVS_ADME_hCYP1A1: NovaScreen (NVS) CYP450-related Enzyme Activity (ADME) Assay for human CYP1A1 (AID 2283100; active = hit-call score of the fitted dose curve at least 0.9, where 1 is the maximum)
Chain of human CYP1A1, CYP1A1 (gene 1543) (P04798 whole entry, looked up): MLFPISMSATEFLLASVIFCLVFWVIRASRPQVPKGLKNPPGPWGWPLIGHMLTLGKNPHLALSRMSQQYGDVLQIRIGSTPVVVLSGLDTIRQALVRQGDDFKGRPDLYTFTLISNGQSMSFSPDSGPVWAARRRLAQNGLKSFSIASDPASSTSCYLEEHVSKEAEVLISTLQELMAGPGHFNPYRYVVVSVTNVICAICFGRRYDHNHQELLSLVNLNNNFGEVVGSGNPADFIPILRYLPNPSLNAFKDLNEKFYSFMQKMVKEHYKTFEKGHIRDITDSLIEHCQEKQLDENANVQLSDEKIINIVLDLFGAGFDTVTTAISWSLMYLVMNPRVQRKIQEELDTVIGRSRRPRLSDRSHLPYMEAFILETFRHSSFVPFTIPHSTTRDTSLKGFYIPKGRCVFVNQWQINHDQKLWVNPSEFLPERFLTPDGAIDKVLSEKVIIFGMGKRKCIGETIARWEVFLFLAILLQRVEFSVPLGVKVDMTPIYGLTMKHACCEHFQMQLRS
Procedure, shortened: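 Chemicals were first tested in duplicate at 10 uM, and those passing a 30% inhibition threshold were rerun as concentration series topping at 20 uM. Fluorescence read-out of recombinant enzyme turnover after 1 h, relative to acetonitrile.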

[17] = target: human CYP2B6, CYP2B6 (gene 1555) (UniProt P20813); assay: NVS_ADME_hCYP2B6: NovaScreen (NVS) CYP450-related Enzyme Activity (ADME) Assay for human CYP2B6 (AID 2283101; active = hit-call score of the fitted dose curve at least 0.9, where 1 is the maximum)
Chain of human CYP2B6, CYP2B6 (gene 1555) (P20813 whole entry, looked up): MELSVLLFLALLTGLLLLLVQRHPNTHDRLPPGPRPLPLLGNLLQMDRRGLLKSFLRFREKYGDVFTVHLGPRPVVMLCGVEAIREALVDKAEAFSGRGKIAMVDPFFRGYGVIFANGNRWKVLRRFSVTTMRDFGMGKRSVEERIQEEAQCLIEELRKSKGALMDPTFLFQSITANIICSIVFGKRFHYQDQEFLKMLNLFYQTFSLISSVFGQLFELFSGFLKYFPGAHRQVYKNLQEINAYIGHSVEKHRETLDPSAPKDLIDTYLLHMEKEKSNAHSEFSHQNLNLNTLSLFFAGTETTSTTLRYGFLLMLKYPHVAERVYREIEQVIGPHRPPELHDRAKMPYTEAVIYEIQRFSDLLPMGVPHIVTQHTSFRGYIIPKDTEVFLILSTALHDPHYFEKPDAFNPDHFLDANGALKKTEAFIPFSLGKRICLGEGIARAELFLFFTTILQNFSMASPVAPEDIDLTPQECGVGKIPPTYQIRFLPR
Procedure, shortened: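 Fluorescence-based enzyme activity of recombinant human CYP2B6, measured 1 h post-dose against acetonitrile vehicle baseline. Screened at a single concentration of 10 uM in duplicate before concentration-response follow-up.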

[18] = target: human CYP1A2, CYP1A2 (gene 1544) (UniProt P05177); assay: NVS_ADME_hCYP1A2: NovaScreen (NVS) CYP450-related Enzyme Activity (ADME) Assay for human CYP1A2 (AID 2283102; active = hit-call score of the fitted dose curve at least 0.9, where 1 is the maximum)
Chain of human CYP1A2, CYP1A2 (gene 1544) (P05177 whole entry, looked up): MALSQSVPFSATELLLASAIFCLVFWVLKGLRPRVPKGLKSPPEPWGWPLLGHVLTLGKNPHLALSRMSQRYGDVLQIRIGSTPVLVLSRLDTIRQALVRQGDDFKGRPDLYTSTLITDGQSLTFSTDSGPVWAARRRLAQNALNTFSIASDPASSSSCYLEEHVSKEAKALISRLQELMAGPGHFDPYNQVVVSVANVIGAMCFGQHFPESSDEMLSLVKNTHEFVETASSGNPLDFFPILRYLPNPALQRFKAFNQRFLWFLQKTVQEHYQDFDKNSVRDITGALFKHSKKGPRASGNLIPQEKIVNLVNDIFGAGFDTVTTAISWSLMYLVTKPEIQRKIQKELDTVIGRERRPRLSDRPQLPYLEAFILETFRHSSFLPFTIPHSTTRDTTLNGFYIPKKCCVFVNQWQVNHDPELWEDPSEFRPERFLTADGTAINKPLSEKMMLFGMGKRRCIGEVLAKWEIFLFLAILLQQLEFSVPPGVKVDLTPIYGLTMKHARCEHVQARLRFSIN
Procedure, shortened: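 Enzyme activity of insect-cell-expressed human CYP1A2 measured by fluorescence 0.5 h after compound addition, relative to acetonitrile. Compounds first tested in duplicate at 10 uM, actives followed up in concentration series.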

[19] = target: human CYP19A1, CYP19A1 (gene 1588) (UniProt P11511); assay: NVS_ADME_hCYP19A1: NovaScreen (NVS) CYP450-related Enzyme Activity (ADME) Assay for human CYP19A1 (AID 2283098; active = hit-call score of the fitted dose curve at least 0.9, where 1 is the maximum)
Chain of human CYP19A1, CYP19A1 (gene 1588) (P11511 whole entry, looked up): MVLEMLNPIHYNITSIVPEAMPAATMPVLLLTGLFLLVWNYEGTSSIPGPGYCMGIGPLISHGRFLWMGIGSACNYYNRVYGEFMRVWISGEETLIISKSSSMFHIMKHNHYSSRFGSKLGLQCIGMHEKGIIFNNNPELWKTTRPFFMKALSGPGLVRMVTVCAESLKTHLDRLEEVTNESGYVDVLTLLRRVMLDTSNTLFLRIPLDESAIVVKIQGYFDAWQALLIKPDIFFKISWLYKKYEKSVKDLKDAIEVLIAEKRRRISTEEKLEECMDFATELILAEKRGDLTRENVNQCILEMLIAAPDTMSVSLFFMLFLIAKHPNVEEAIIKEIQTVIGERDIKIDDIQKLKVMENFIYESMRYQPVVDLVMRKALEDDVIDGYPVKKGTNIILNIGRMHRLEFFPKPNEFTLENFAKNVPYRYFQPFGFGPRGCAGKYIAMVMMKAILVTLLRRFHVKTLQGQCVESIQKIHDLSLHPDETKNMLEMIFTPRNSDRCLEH
Procedure, shortened: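 Cell-free enzyme assay with recombinant protein and a specific fluorogenic substrate, read by fluorescence intensity 0.5 h after dosing. Primary screen ran in duplicate at 10 uM; actives were retested in concentration series. Loss of signal versus acetonitrile baseline.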

Measured: AC50

Chain of Tumor necrosis factor (Homo sapiens) (P01375 whole entry, looked up): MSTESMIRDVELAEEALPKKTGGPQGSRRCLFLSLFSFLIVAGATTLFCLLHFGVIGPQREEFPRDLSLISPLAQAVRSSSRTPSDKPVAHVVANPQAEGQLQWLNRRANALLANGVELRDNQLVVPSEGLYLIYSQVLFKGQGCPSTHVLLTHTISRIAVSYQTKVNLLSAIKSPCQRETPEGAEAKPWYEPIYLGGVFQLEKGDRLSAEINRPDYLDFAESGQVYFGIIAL
Chain of E-selectin (Homo sapiens) (P16581 whole entry, looked up): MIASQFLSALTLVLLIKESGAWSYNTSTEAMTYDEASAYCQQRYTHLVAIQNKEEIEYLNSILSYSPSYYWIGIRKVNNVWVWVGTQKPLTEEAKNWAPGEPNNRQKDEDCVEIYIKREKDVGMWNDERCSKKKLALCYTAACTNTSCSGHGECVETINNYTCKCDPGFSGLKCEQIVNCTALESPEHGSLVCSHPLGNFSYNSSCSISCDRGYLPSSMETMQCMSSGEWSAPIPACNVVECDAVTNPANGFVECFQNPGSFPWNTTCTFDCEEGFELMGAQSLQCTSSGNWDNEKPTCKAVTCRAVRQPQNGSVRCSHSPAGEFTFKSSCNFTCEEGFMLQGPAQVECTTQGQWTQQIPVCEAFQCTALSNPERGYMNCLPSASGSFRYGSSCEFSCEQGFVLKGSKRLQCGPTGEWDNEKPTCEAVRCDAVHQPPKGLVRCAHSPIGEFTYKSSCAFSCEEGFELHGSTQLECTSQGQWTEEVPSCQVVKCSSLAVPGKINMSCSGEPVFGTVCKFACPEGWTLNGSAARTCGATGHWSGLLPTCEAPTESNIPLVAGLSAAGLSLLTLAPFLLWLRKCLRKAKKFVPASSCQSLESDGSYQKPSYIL

CCCCC(CC)COC(=O)CCCCC(=O)OCc1ccccc1 (stereo not drawn)
not listed: [15] | [16] | [17] | [18] | [19]
inactive: all other assays above

Cc1oc(-c2ccccc2)nc1CCOc1ccc(C[C@H](Nc2ccccc2C(=O)c2ccccc2)C(=O)O)cc1
active: [1] 8.83 µM | [2] 30.6 µM | [3] 31.6 µM | [4] 30.4 µM | [5] 33.1 µM | [6] 28.6 µM | [7] 30 µM | [8] 24.1 µM | [9] 31.5 µM | [10] 38.9 µM | [11] 28.9 µM | [12] 15.8 µM | [13] 19.3 µM | [14] 18.8 µM

O=C(O)Cc1cc(I)c(Oc2cc(I)c(O)c(I)c2)c(I)c1
inactive: [2] | [3] | [11] | [14]
active: [1] 15.1 µM | [4] 17.4 µM | [5] 13.4 µM | [6] 21.3 µM | [7] 18.5 µM | [8] 18.9 µM | [9] 16.2 µM | [10] 23.6 µM | [12] 13.4 µM | [13] 19.6 µM

CC(=O)CC(C)(C)O
not listed: [15] | [16] | [17] | [18] | [19]
inactive: all other assays above

CC(O)CO (stereo not drawn)
not listed: [15] | [16] | [17] | [18] | [19]
inactive: all other assays above

CN1CCN(c2ccccc2/C=C2\SCCN(c3ccc(Cl)c(Cl)c3)C2=O)CC1
inactive: [1] | [2] | [3] | [9] | [10]
active: [4] 20 µM | [5] 13 µM | [6] 24.1 µM | [7] 20 µM | [8] 23 µM | [11] 14.4 µM | [12] 20 µM | [13] 6.38 µM | [14] 5.22 µM

CCc1nn(C2CCCCC2)c2cc(C3(C#N)CCC(C(=O)O)CC3)ccc12 (stereo not drawn)
active: [2] 1.85 µM | [4] 0.358 µM | [5] 2.43 µM | [6] 20 µM | [7] 10.6 µM | [8] 4.61 µM | [9] 1.78 µM | [10] 28 µM | [12] 2.73 µM | [13] 12.5 µM | [14] 11.5 µM
inactive: [1] | [3] | [11]

CC1=C(/C=C/C(C)=C/C=C/C(C)=C/C(=O)O)C(C)(C)CCC1
active: [1] 0.918 µM | [2] 4.31 µM | [4] 0.358 µM | [5] 24.3 µM | [6] 21.9 µM | [7] 20.5 µM | [9] 6.38 µM | [10] 36.5 µM | [13] 27.5 µM | [16] 1.43 µM
inactive: [3] | [8] | [11] | [12] | [14] | [15] | [17] | [18]

CCC(C)(C)C1CCC(O)CC1 (stereo not drawn)
not listed: [15] | [16] | [17] | [18] | [19]
inactive: all other assays above

OC1CCCCC1
not listed: [15] | [16] | [17] | [18] | [19]
inactive: all other assays above

CC(=O)NC1(c2cccc(F)c2)CCN(CC[C@@]2(c3ccc(Cl)c(Cl)c3)CN(c3ccccc3)C(=O)CO2)CC1
active: [5] 16.6 µM | [6] 26.7 µM | [7] 30.5 µM | [8] 27.5 µM | [11] 24.7 µM | [12] 6.76 µM | [14] 24.6 µM
not listed: [17] | [18] | [19]
inactive: all other assays above

CCCCCCCCCCCCCC[N+](C)(C)C
active: [2] 5.39 µM | [3] 5.28 µM | [4] 11 µM | [5] 5.64 µM | [6] 3.24 µM | [7] 2.15 µM | [8] 3.66 µM | [9] 3.2 µM | [10] 7.11 µM | [11] 4.69 µM | [12] 3.2 µM | [13] 0.539 µM | [14] 3.15 µM
inactive: [1]

COC(=O)CCCCC(=O)OC
not listed: [15] | [16] | [17] | [18] | [19]
inactive: all other assays above

c1ccc2cc3c(ccc4ccccc43)cc2c1
active: [3] 0.587 µM
not listed: [15] | [17] | [18]
inactive: all other assays above

c1ccc2c(c1)Cc1ccccc1-2
not listed: [15] | [16] | [17] | [18] | [19]
inactive: all other assays above

— PubChem BioAssay (EPA / NIEHS)
